# Assay outcomes (PubChem BioAssay)
# AT treatment: candidate therapy for ataxia-telangiectasia; Potency, µM (series often up to 57.5 µM), inactives show at the highest dose activation, usual class: activators; F2112 A-T fibroblasts, KAP-1 phosphorylation AlphaLISA; neocarzinostatin DNA damage 30 min before lysis; actives 0.19% (n = 320,000); note: potency is the fitted concentration of half-maximal effect; % of control where 0% means no effect; nearly all actives have a fitted effect of over 45% in size
#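 hTERT-immortalized A-T patient fibroblasts (F2112), 500 cells/well in OPTI-MEM, 1% FBS, got compounds for 60 min, then NCS for 30 min at 37C. Lysates were then assayed for phospho-KAP-1 by AlphaLISA (anti-pKAP1 donor, anti-KAP1 acceptor beads), 6 hr at 25C.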
# TCR act: activators of T cell receptors; Potency, µM (top dose mostly 9.22 µM), inactives show at the highest dose activation of IL-2 secretion, hits mostly activators; AID 504894; primary human leukocytes, anti-CD3, IL-2 HTRF, 48 h; 330,000 tested, under 10 active; note: % of control where 0% means no effect
#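 Human primary leukocytes + a-CD3 beads + cpd, 48 hr; IL-2 in supernatant by HTRF (ex 320nm / em 665nm). No co-stimulatory signal supplied.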
# PKM2 act: PKM2 (human) enzyme activation | P14618 | purified PKM2, Kinase-Glo ATP luminescence, activation; response scale: 0% is enzyme alone, no compound | Potency, µM (highest dose often 57.5 µM), inactives show top-dose activation, hits mostly activators | actives 0.34% (n = 260,000) | AID 1631; note: potency is the fitted concentration of half-maximal effect; % is set by controls: 0 for no effect and ±100 for the full control effect; nearly all actives have a fitted effect of over 55% in size
#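 hPK-M2, >95% pure; 0.1 mM ADP / 0.5 mM PEP final; imidazole pH7.2 buffer w/ 7 mM MgCl2, 50 mM KCl; 1 h RT; Kinase-Glo lum. Intermediate enzyme activity for dual inhibitor/activator qHTS.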
# Integrin act MD: activates integrin-mediated alleviation for muscular dystrophy | alpha7betagal myoblasts, beta-gal FDG fluorescence, 48 h | Potency, µM (top dose mostly 38.3 µM), for the others: at the highest dose activation, actives largely listed as activators | actives 0.064% (n = 350,000);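 note: potency is the fitted concentration of half-maximal effect; 100% = response of the positive control SU9516; nearly all actives have a fitted effect of over 60% in size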
#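 Alpha7betagal+/- myoblasts (passage 13) were plated 16-24 hr, then exposed to compounds (1:260 dilution of DMSO stock) for 48 hours at 37C. After MPER lysis, β-galactosidase reporter activity was read as FDG fluorescence (ex 480/em 540) after 30 minutes.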
# Tb PFK inh: T. brucei PFK enzyme inhibition; actives 0.17% (n = 330,000); Potency, µM (highest dose often 57.5 µM), without a hit: top-dose activity, negative = inhibition, actives largely listed as inhibitors; O15648; T. brucei PFK, ADP-Glo luminescence;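 note: potency is the fitted concentration of half-maximal effect; 0% = uninhibited 1x PFK enzyme wells and -100% = no-enzyme wells; nearly all actives have a fitted effect of over 60% in size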
# Target sequence (O15648 whole entry, looked up): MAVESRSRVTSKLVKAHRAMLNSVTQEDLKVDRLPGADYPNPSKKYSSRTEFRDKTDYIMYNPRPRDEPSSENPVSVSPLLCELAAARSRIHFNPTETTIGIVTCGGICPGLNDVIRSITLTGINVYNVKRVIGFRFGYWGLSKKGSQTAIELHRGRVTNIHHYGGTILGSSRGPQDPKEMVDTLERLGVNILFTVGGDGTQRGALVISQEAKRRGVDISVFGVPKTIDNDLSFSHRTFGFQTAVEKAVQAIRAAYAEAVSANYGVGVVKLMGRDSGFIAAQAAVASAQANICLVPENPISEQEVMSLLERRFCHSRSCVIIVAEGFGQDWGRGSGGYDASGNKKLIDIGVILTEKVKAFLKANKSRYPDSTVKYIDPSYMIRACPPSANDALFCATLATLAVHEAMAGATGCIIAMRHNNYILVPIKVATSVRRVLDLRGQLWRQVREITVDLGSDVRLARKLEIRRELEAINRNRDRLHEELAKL
#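 ADP-Glo luminescence quantified ADP after 45 min at room temperature, with 1.25 nM T. brucei PFK, 0.1 mM ATP and 0.5 mM fructose-6-phosphate in pH 8.0 TEA buffer. qHTS titrations up to 57 µM; curves classified by quality.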
# IL-2 act: activators of IL-2; AID 652025; actives 0.065% (n = 360,000); IL-2 activation reporter assay, cell-based qHTS; stimulated with anti-CD3/CD4/CD28 beads; in transgenic mouse T cells; activation, % (series mostly up to about 46 µM); in the data active = activation above about 50%; inconclusive = mostly about 30% to 49%; note: 0% is about no effect
#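 Using fluorescent plate cytometry, EGFP and DsRed are detected in transgenic mouse T cells stimulated 18 h at 37 degrees C with antibody-coated beads after 60 min compound pretreatment.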
# HeLa viability: counter-screen for pyruvate kinase M2 activators: HeLa cytotoxicity; shares compounds with PKM2 act; HeLa viability, CellTiter-Glo ATP luminescence, 24 h; activity change, negative = cytotoxicity, % at 57.5 µM; 230 tested, under 10 active; note: % of control where 0% means no effect
# Starred values were filed as active, the others as inactive; ? = inconclusive; · = no result given; [ ] = remark or other dose. Most compounds without a hit are left out; they make up all but 0.69% or so of the library. Unless noted, calls come from the whole dose curve; as a rule, active = well fitted curve in the direction sought with a large enough effect; inconclusive = small, poorly fitted or top-dose-only effect, or another doubt; inactive = no such curve, though single readings can be large; an effect the other way counts as inactive or inconclusive.
SMILES,AT treatment,TCR act,PKM2 act,Integrin act MD,Tb PFK inh,IL-2 act,HeLa viability
O=S(=O)(c1ccc(F)cc1)N1CCN(S(=O)(=O)c2ccc3c(c2)OCCO3)CC1,1%,6%,·,·,9%,0,10
COc1ccc(CCC(=O)N2CCN(S(=O)(=O)c3ccc4ccccc4c3)CC2)cc1,-3%,0%,0.79µM*,-3%,0%,0,-9
CCN(CC)CCCCn1c(-c2ccccc2)nc2c(N(CCOC)CCOC)nc(C)nc21,·,·,3%,·,·,·,·
CCN1C(=O)c2cccc3c(S(=O)(=O)Nc4ccccc4)ccc1c23,6%,·,4µM*,16%,1%,-2,?
CC(=O)N1N=C(c2ccncc2)CC1c1ccccc1O (configuration not stated),10%,-2%,4.5µM*,-9%,2%,1,-4
CC(C)Sc1nc2c([nH]1)c(=N)ncn2Cc1ccccc1,3%,5%,14µM*,?,-8%,1,-1
CCCCCc1c(-c2ccc(OC)cc2)ncn1CCc1ccccc1OC,·,·,·,·,·,-1,·
Cn1c2cc(CO)sc2c2cnn(Cc3ccccc3F)c(=O)c21,·,·,·,·,·,·,3
O=S(=O)(c1ccc2c(c1)OCO2)N1CCN(S(=O)(=O)c2c(F)cccc2F)CC1,·,·,·,·,·,·,?
Cn1c(SCC(=O)N/N=C/C=C\c2ccco2)nc2ccccc21,8%,-1%,7.1µM*,-31%,4%,-2,-3
Cc1cc2c(s1)c1cnn(Cc3ccc(F)cc3)c(=O)c1n2C,·,·,·,·,·,·,6
Cc1cc2c(s1)c1cnn(Cc3ccc(S(C)(=O)=O)cc3)c(=O)c1n2C,·,·,·,·,·,·,-15
O=S(=O)(c1ccc2c(c1)OCCO2)N1CCN(S(=O)(=O)c2c(F)cc(F)cc2F)CC1,14%,-5%,·,·,11%,-1,·
O=S(=O)(NCC1CN(S(=O)(=O)c2c(F)cccc2F)C1)c1ccc2c(c1)OCCO2,-5%,8%,·,·,-3%,-4,-6
CN1CCOc2ccc(S(=O)(=O)N3CCN(S(=O)(=O)c4c(F)cccc4F)CC3)cc21,5%,·,·,·,6%,·,4
COC(=O)C(C(C)=O)C1c2ccccc2C=C(C)N1C(=O)OC (configuration not stated),·,·,-5%[11.5 µM],·,·,·,·
COCCNC(=O)C1(C)C=CCN1C(C)=O (configuration not stated),·,·,1%,·,·,·,·
O=C1CN(S(=O)(=O)c2ccc3c(c2)OCCO3)CCN1S(=O)(=O)c1c(F)cccc1F,·,·,·,·,·,·,-13
Cc1cc2c(s1)c1cnn(Cc3ccccc3Cl)c(=O)c1n2C,·,·,·,·,·,·,2
COc1cc2c(s1)c1cnn(Cc3ccccc3F)c(=O)c1n2C,·,·,·,·,·,·,-12
CC1(C)CCc2cc(S(=O)(=O)N3CCN(S(=O)(=O)c4c(F)cccc4F)CC3)ccc2O1,1%,0%,·,·,-5%,8,-21
C[C@H]1CN(S(=O)(=O)c2ccc3c(c2)OCCO3)CCN1S(=O)(=O)c1c(F)cccc1F,-2%,-12%,·,·,7%,1,4
N#Cc1ccc(S(=O)(=O)N2CCN(S(=O)(=O)c3ccc4c(c3)OCCO4)CC2)cc1,·,·,·,·,·,·,-12
Cc1ccc(NS(=O)(=O)c2cc3c4c(cccc4c2)C(=O)NC3=O)cc1C,-3%,-1%,4µM*,-50%,0%,-1,?
CCN1/C(=C2/SC(=S)N(NC(C)=O)C2=O)Sc2ccc(OC)cc21,-16%,·,13%,0%,-4%,1,·
SMILES,AT treatment,TCR act,PKM2 act,Integrin act MD,Tb PFK inh,IL-2 act,HeLa viability
O=S(=O)(c1c(F)cccc1F)C1CCN(S(=O)(=O)c2ccc3c(c2)OCCO3)CC1,5%,-9%,·,·,0%,-2,-9
O=S(=O)(c1ccc2ccccc2c1)N1CCN(S(=O)(=O)c2c(F)cccc2F)CC1,7%,-11%,·,·,9%,-1,?
CCc1ccccc1Nc1nn2c(=O)c3ccc(C(=O)NCc4cccs4)cc3nc2s1,1%,·,·,·,-13%,·,·
O=C(CSc1nc2ccccc2c(=O)n1CC1CCCO1)NCC1CCCO1 (configuration not stated),0%,-1%,1%,1%,-5%,0,·
Cc1ccc2oc(C(=O)N(C)Cc3ccc(C)o3)c(C)c2c1,20%,-8%,6.3µM*,-42%,-15%,-4,2
CC1CCN(C(=O)c2ccc(NS(=O)(=O)c3cccc4cccnc34)cc2)CC1,-2%,-1%,2.8µM*,-36%,-1%,-5,-10
O=S(=O)(c1ccc2c(c1)OCCO2)N1CCCN(S(=O)(=O)c2c(F)cccc2F)CC1,10%,13%,·,·,5%,0,-13
Cn1c(N)c(C(=O)CSc2ccc3c(c2)OCCO3)c(=O)n(C)c1=O,3%,-6%,3.5µM*,-21%,3%,1,1
CCOc1ccc(S(=O)(=O)N2CCCC(C(=O)NCC3CCCO3)C2)cc1Cl (configuration not stated),-1%,6%,·,-4%,15%,-2,·
Cc1cc2c(s1)c1cnn(-c3ccccc3)c(=O)c1n2C,-2%,-8%,·,·,-2%,0,3
Cc1cc2c(s1)c1cnn(Cc3ccccc3)c(=O)c1n2C,·,·,·,·,·,·,3
O=S(=O)(Nc1ccc(NS(=O)(=O)c2ccccc2)c(Cl)c1)c1ccccc1,·,5%,·,-10%,·,0,·
COCCSc1ccccc1C(=O)Nc1ccncc1,13%,-5%,1%,22%,0%,-3,·
O=C(O)c1ccc(N2C(=O)CC(SC(=NCc3ccc4c(c3)OCO4)Nc3ccccc3)C2=O)cc1 (configuration not stated),0%,-10%,-2%,-20%,-4%,1,·
COc1cccc(S(=O)(=O)N2CCN(S(=O)(=O)c3ccc4c(c3)OCCO4)CC2)c1,·,·,·,·,·,·,2
CC(C)c1ccc(/C=C(\c2nc3ccccc3[nH]2)S(=O)(=O)c2ccccc2)cc1,4%,-1%[46.1 µM],8%,-52%,0%,-1,·
Cc1nnc2sc(SCC(=O)Nc3nccs3)nn2c1=O,6%,3%[46.1 µM],1.4µM*,-19%,-4%,0,0
Fc1ccccc1Cn1nnc2c(-n3ccnc3)ncnc21,2%,-2%,1.1µM*,-11%,2%,-3,0
COCC1=Cc2cc3c(cc2C(C(C(=O)OC)C(=O)OC)N1C(=O)OC)OCO3 (configuration not stated),·,·,3%[11.5 µM],·,·,·,·
Cc1ccc(Cn2ncc3c4sc(C)cc4n(C)c3c2=O)cc1,·,·,·,·,·,·,-2
CCCc1cc(F)c(S(=O)(=O)N2CCN(S(=O)(=O)c3ccc4c(c3)OCCO4)CC2)cc1F,·,·,·,·,·,·,-1
